Mtb FBA inh: inhibitors of M. tuberculosis fructose-bisphosphate aldolase; purified M. tuberculosis FBA, fluorescence read-out; P9WQA3; AID 588726; 360,000 tested, 2.3% active; inhibition, % at 1 µM; in the data active means inhibition above about 27%;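 further: 0% = vehicle and 100% = reference inhibitor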
RecA intein inh: inhibitors of M. tuberculosis RecA intein splicing; inhibition, % (no concentration beside the values); 290,000 tested, 0.75% active; cell-free RecA intein splicing, fluorescence; in the data active means inhibition above about 30%; inconclusive means no clear call, values can overlap the other calls;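 further: 0% = vehicle wells and 100% = reference inhibitor control wells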
Target sequence (P9WHJ3 whole entry, looked up): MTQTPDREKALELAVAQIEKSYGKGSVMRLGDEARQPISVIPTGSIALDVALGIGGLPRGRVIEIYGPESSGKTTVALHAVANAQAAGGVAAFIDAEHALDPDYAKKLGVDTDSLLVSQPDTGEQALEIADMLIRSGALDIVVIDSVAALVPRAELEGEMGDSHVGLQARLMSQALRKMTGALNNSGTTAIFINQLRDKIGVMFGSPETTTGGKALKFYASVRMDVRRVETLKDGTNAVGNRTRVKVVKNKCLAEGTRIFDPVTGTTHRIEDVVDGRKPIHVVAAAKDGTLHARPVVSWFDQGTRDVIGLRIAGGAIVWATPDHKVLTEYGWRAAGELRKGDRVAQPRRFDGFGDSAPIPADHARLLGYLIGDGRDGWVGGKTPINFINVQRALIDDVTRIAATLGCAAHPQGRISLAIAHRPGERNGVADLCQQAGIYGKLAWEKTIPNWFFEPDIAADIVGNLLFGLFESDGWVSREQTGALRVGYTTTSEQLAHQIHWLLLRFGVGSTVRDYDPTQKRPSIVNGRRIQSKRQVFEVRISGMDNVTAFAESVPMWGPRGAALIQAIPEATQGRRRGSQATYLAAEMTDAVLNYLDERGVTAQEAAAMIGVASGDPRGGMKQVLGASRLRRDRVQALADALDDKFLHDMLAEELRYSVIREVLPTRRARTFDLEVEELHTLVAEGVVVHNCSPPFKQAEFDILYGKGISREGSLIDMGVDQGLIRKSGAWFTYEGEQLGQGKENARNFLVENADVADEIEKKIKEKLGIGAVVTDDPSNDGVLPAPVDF
CCHF vOTU inh-1: blocks the CCHF virus ovarian tumor domain protease | CCHFV vOTU protease, Pep-AMC fluorescence | inhibition, % at 11.5 µM | 370,000 tested, 0.55% active; further: 0% = vehicle wells with enzyme and 100% = no enzyme wells
Mtb betalactam: beta-lactam sensitization of Mtb H37Rv; 330,000 tested, 0.27% active; inhibition, % at 25 µM; AID 434955; M. tuberculosis H37Rv growth with meropenem, percent inhibition; call rule not given here;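 further: growth measured after seven days incubation then overnight dye step; 0% = bacteria only wells and 100% = bacteria with antibiotic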
GDH-TPI inh: GDH-TPI coupled enzyme inhibition counter-screen; GDH-TPI coupled enzyme counterscreen, NADH absorbance; inhibition, % at 4.8 µM; 360,000 tested, 1.2% active; AID 588335;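 further: 0% = DMSO wells and 100% = wells lacking the enzyme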
CCHF vOTU inh-2: confirmation of CCHF virus vOTU protease inhibitors; shares compounds with CCHF vOTU inh-1; Recombinant CCHFV vOTU, Pep-AMC fluorescence; inhibition, % at 11.5 µM; 1,900 tested, 17% active; AID 686976
* = called active by the depositor; ? = inconclusive; . = not tested or not shown. Only some compounds are listed: those with a hit (about 4.2% of all), similar ones and a draw of the others. Unless noted, no stated cut-off is given here; in the data, active means inhibition above about 30%; inactive means the rest.

SMILES	Mtb FBA inh	RecA intein inh	CCHF vOTU inh-1	Mtb betalactam	GDH-TPI inh	CCHF vOTU inh-2
Cc1ccccc1S(=O)(=O)N1CCC(c2nc3ccccc3o2)CC1	.	.	-6	.	.	.
CN(C)c1ccc(NC(=O)COC(=O)c2cc(=O)c3ccccc3o2)cc1	1	-4	35*	-1	0	-15
Cc1ccc(Cc2c(-c3cccc(Br)c3)nc3ccc(Cl)cn23)cc1	1	.	40*	.	.	-5
Cc1cc(C)c(NC(=O)COC(=O)c2ccc([N+](=O)[O-])s2)c(C)c1	4	1	54*	11	9	-17
CC1=NNC(=O)C1CCC(=O)N/N=C(/C)c1ccc([N+](=O)[O-])cc1 (stereo unspecified)	-3	-2	30*	5	18	-17
CC1=C(C(=O)N(C(C)C)C(C)C)CC(CC(=O)NCc2cccc3ccccc23)C(=O)N1Cc1ccc(C(C)(C)C)cc1 (stereo unspecified)	1	.	33*	.	.	15
CCc1ccc([C@H]2[C@@H]3C(=O)C[C@@H]4C(=O)N(C)C(=O)[C@@H]4[C@@H]3CN2S(=O)(=O)c2ccc(C)cc2)cc1	-3	.	30*	.	.	-7
CCOC(=O)c1c(NC(=O)/C=C/C(=O)O)sc(C)c1-c1ccc(C(C)(C)C)cc1	-4	.	45*	6	7	16
COCCn1c(SCC(=O)Nc2cccnc2Cl)nc2ccccc2c1=O	1	.	31*	-5	-1	-12
Clc1ccc([C@H]2OC[C@@]3(CNCC4CC4)CS[C@H](c4ccc(Cl)cc4)N23)cc1	.	.	7	.	.	.
CCOc1ccc2c(c1)-c1c(ssc1=S)C(C)(C)N2C(=O)CSC1=NCCS1	-2	27	8	-5	4	.
CC(C)c1ccc(OCC(=O)Nc2cccc(C(=O)Nc3ccccc3C(=O)O)c2)cc1	1	6	31*	4	-7	-11
C[C@H]1Cn2nnc(-c3ccccc3)c2Cn2c3ccccc3c(=O)n21	.	.	-4	.	.	.
CCN(CC)c1ccc(NC2=C(Cl)C(=O)c3ccccc3C2=O)cc1	-1	.	.	7	11	.
CC(OC(=O)c1cccc(-n2cnnn2)c1)C(=O)Nc1ccc(F)cc1Cl (stereo unspecified)	0	0	33*	-3	-1	-12
C[C@@H]1OC(C2CCCCC2)N(C)[C@H]2C[C@H]3c4[nH]c5c(-c6ccc7c(c6)OCO7)cccc5c4CCN3C[C@@H]12 (stereo partly specified)	.	.	-3	.	.	.
CC(O)(c1ccc(F)c(F)c1)c1nc(/C=C/c2ccc(C(F)(F)F)cc2)cs1 (stereo unspecified)	-3	.	33*	.	6	-6
CN(CCO)C1CN(Cc2cn(Cc3ccccc3F)nn2)S(=O)(=O)C1 (stereo unspecified)	.	.	-7	.	.	.
COc1ccc(/C=N/NC(=O)c2nc(-c3ccccc3)cc(-c3ccccc3)n2)cc1O	4	3	-5	-3	18	.
Cc1ccc([C@@H]2CC(=O)[C@@H]3CN(S(=O)(=O)c4ccc(C)cc4)[C@H](c4ccc(Cl)cc4)C[C@@H]3N2S(=O)(=O)c2ccc(Cl)cc2)cc1	2	.	31*	.	5	-20
CC[n+]1c(-c2ccccc2)c2cc(N)ccc2c2ccc(N)cc21	-6	.	91*	.	6	90*
CCN(CC)C(=O)c1cccc(-c2csc(C(O)c3ccc(F)c(F)c3)n2)c1 (stereo unspecified)	1	.	30*	.	0	8
COc1ccc(C2C(C(=O)N3CCN(c4ccccc4Cl)CC3)CC(=O)N2c2ccc(OC)cc2)cc1 (stereo unspecified)	.	.	1	.	.	.
CC(=O)Nc1ccc(/C=N/NC(=S)NC(C)C)cc1	-2	1	36*	-7	40*	3
CCOc1ccc(-n2c(COc3ccc(C)cc3)nnc2SCC(=O)c2ccc3ccccc3c2)cc1	.	.	9	.	.	.
SMILES	Mtb FBA inh	RecA intein inh	CCHF vOTU inh-1	Mtb betalactam	GDH-TPI inh	CCHF vOTU inh-2
O=C(NC(=S)Nc1ccccc1N1CCCC1)c1cccs1	0	10	37*	58	-6	38*
C[C@H]1COc2cc(Br)ccc2S(=O)(=O)N1Cc1cn(CCC2OCCO2)nn1	.	.	3	.	.	.
O=C(N/N=C\c1ccc([N+](=O)[O-])o1)c1cncc(Br)c1	-5	15	50*	100	22	8
COc1cccc(NC(=O)C2CCCN2C(=O)Nc2ccc(Cl)cc2)c1 (stereo unspecified)	.	.	-4	.	.	.
Cc1cccc(Cn2cc(CN3CC(N4CCN(CCOC(=O)c5cc6ccccc6o5)CC4)CS3(=O)=O)nn2)c1 (stereo unspecified)	.	.	2	.	.	.
C[C@@H]1CCCCO[C@H](CN(C)C(=O)Cc2ccccc2)[C@@H](C)CN([C@H](C)CO)C(=O)c2cc(NC(=O)Nc3ccccc3)ccc2O1	-1	.	31*	.	11	-12
O=C(O)c1[nH]c2ccccc2c1NS(=O)(=O)c1ccc(F)cc1	-2	-1	15	-7	1	.
O=C(Nc1ccc(Br)cn1)c1coc(=O)c(Br)c1	19	2	-4	3	6	.
CCCCn1nnnc1NCc1ccc(N2CCCC2)cc1	-1	-9	7	-1	10	.
CC(C)(C)c1ccc(C#C[C@@H]2C=C[C@@H](O)[C@@H](COC(=O)NCc3ccccc3)O2)cc1	.	.	17	.	.	.
Cc1cc(C)c2nc(N3C(=O)C(O)=C(C(=O)c4ccco4)C3c3ccc(O)cc3)sc2c1 (stereo unspecified)	2	.	34*	15	17	6
CC1=C(N2CC2)C(=O)C(CO)=C(N2CC2)C1=O	4	.	35*	.	13	5
COc1ccc(-c2cc(-c3nnc(SCC(=O)Nc4ccc(-c5nc6ccc(C)cc6s5)cc4)n3N)[nH]n2)cc1	.	.	-15	.	.	.
COc1ccc(C(=O)C2CCCN(C(=O)c3cccc(N4CCCC4=O)c3)C2)cc1OC (stereo unspecified)	-2	-1	35*	.	-3	-17
CCCCCCCCN1C(=O)[C@@H](CC(=O)NCCCN2CCCC2=O)C[C@@]2(C(=O)OC)C1=C[C@H](C(C)C)O[C@@H]2C1CC1	.	.	23	.	.	.
CC(=O)c1ccc(S(=O)(=O)NCCC(=O)OCC(=O)NCCc2ccccc2)cc1	4	-1	-4	-4	1	.
CCOc1cc(/C=N/NC(=S)Nc2ccccc2C(F)(F)F)ccc1OCC(=O)N1CCOCC1	-1	2	30*	-5	29	-2
O=C(CCCN1C(=O)/C(=C/c2ccccc2)SC1=S)Nc1ccc(C(=O)O)c(O)c1	-4	38*	30*	9	11	5
CCc1nnc(NS(=O)(=O)c2ccc(NC(=O)c3ccc(S(=O)(=O)N(CC)CC)cc3)cc2)s1	3	0	5	?	0	.
CC(=O)N(C1=C(N)C(=O)c2ccccc2C1=O)C(C)C	-10	12	19	5	-6	.
CCOc1ncccc1C(=O)Nc1cc(S(=O)(=O)N2CCOCC2)ccc1OCC(F)(F)F	1	.	55*	-8	5	1
CCN(c1ccc(NC(=O)COC(=O)C2CCN(c3ccc(C(F)(F)F)cn3)CC2)cc1)C(C)C	-3	.	30*	.	0	23

Screening results as filed in PubChem BioAssay.
